Structures can show the parent of a compound that is named as a salt. Where two headings read alike, the source gives them in different places.

The test system of the assay is thyroid hormone receptor (endogenous TRα and TRβ). Further details: species or system GH3-TRE-Luc (rat pituitary); GH3-TRE-Luc luciferase reporter, antagonist mode against 1 nM T3, loss of signal, qHTS.
The mark [1] stands for this setting: read-out: Average AC50 (uM) GH3-TRE-Antag, antagonist mode, 1 nM T3, no GH3 cytotoxicity hit.
The mark [2] stands for this setting: read-out: Average AC50 (uM) GH3-TRE-Antag, antagonist mode, 1 nM T3, no GH3 cytotoxicity hit, Average AC50 (uM) GH3-TRE-Antag, 24 h.

On to `CCCN1C[C@H](CSC)C[C@@H]2c3cccc4[nH]cc(c34)C[C@H]21` [Pergolide methanesulfonate], for which the AC50 (as a rule, the concentration at which the activity in the assay is half-maximal) under setting [1] is 10.1 µM. For the compound `Cc1ccccc1C(=O)Nc1cccc(OC(C)C)c1` [Mepronil], under setting [1], the AC50 is 48.2 µM. With `CCCCOC(=O)c1ccc(N)cc1` [Butyl 4-aminobenzoate], the AC50 under setting [1] is 21.8 µM. Same read-out and setting: the same measure for `C=CCNC1=C2C[C@@H](C)C[C@H](OC)[C@H](O)[C@@H](C)/C=C(\C)[C@H](OC(N)=O)[C@@H](OC)/C=C\C=C(/C)C(=O)NC(=CC1=O)C2=O` [Tanespimycin]: 0.306 µM.

With `CCCC(=O)c1cc(O)c(O)cc1O` [2',4',5'-Trihydroxybutyrophenone], under setting [1], the concentration at half-maximal activity (AC50) turned out to be 52.7 µM.

Consider `CCCC1C(CC)=CC(CC)=CN1c1ccccc1` (stereo not shown) [3,5-Diethyl-1-phenyl-2-propyl-1,2-dihydropyridine], for which, under setting [1], the AC50 was 53.9 µM. Still for that read-out and setting: under `CCCC(=O)OC[C@@H](OC(=O)CCC)[C@@H](OC(=O)CCC)[C@H](Cn1c2nc(=O)[nH]c(=O)c-2nc2cc(C)c(C)cc21)OC(=O)CCC` [Riboflavin tetrabutyrate] stands 42 µM; under `NC1=NCC2c3ccccc3Cc3ccccc3N12` (stereo not shown) [Epinastine hydrochloride], 27.1 µM. For `CCOC(=O)Oc1c(OC)cc(C(=O)O[C@@H]2C[C@@H]3CN4CCc5c([nH]c6cc(OC)ccc56)[C@H]4C[C@@H]3[C@H](C(=O)OC)[C@H]2OC)cc1OC` [Syrosingopine], the AC50 under setting [1] was 19 µM. Turning to `ClC1C(Cl)C(Cl)C(Cl)C(Cl)C1Cl` (stereo not drawn) [alpha-1,2,3,4,5,6-Hexachlorocyclohexane], the AC50 under setting [1] is 26.5 µM. Regarding `CCO/N=C(\CC)C1=C(O)CC(c2c(C)cc(C)cc2C)CC1=O` (stereo not shown) [Tralkoxydim], the AC50 under setting [1] was more than 90 µM.

Regarding `c1ccc2c(c1)[nH]c1cnccc12` [Norharman], the AC50 under setting [1] worked out at 45.1 µM. As for `OCCOCCN1CCN(C2=Nc3ccccc3Sc3ccccc32)CC1` [Quetiapine], the AC50 under setting [2] stood at 34 µM. In the case of `CCOC(=O)Cn1cccc1-c1nc(-c2ccc(OC)cc2)c(-c2ccc(OC)cc2)s1` [Pamicogrel], under setting [1], the AC50 was found to be 14.5 µM. For the compound `Cc1nc2ccc(CN(C)c3ccc(C(=O)N[C@@H](CCC(=O)O)C(=O)O)s3)cc2c(=O)[nH]1` [Raltitrexed], the AC50 under setting [1] amounted to 0.18 µM. Consider `CCCOc1ccc2nc(NC(=O)OC)sc2c1` [Tioxidazole], for which, under setting [1], the AC50 is 2.52 µM. Same read-out and setting: the same measure for `CC1(C)N=C(N)N=C(N)N1c1ccc(Cl)cc1` [Cycloguanil hydrochloride]: 28.6 µM; for `CC1(C)CC/C(=C\c2ccc(Cl)cc2)C1(O)Cn1cncn1` (stereo not shown) [Triticonazole]: more than 90 µM. As for `O=S(=O)(NS(=O)(=O)C(F)(F)F)C(F)(F)F` [1-Hexyl-3-methylimidazolium bis(trifluoromethylsulfonyl)imide], under setting [1], the AC50 was 66.1 µM.

Consider `CCCc1c(OCCCCc2nnn[nH]2)ccc(C(C)=O)c1O` [Tomelukast], for which the AC50 under setting [1] stood at 49.2 µM.

Turning to `O=C1c2ccccc2-c2n[nH]c3cccc1c23` [SP600125], the AC50 under setting [1] came out at 11.6 µM. Turning to `NC(=O)C1(N2CCCCC2)CCN(CCCC(=O)c2ccc(F)cc2)CC1` [Pipamperone dihydrochloride], the AC50 under setting [1] was 25.9 µM.

As for `CCCCCCn1cc[n+](C)c1` [1-Hexyl-3-methylimidazolium bromide], the concentration at half-maximal activity (AC50) under setting [2] stood at 47.7 µM. `O=c1[nH]c(=O)n([C@H]2C[C@H](O)[C@@H](CO)O2)cc1F` [Floxuridine]: the AC50 under setting [1] is 4.49 µM. The same measure, in the same setting: the same measure for `CC[C@@H]1/C=C(\C)C[C@H](C)C[C@H](OC)[C@H]2O[C@@](O)(C(=O)C(=O)N3CCCC[C@H]3C(=O)O[C@H](/C(C)=C/[C@@H]3CC[C@H](Cl)[C@H](OC)C3)[C@H](C)[C@@H](O)CC1=O)[C@H](C)C[C@@H]2OC` [Pimecrolimus]: 16 µM. For the compound `O=C(OCc1ccccc1)c1ccc(O)cc1` [Benzylparaben], under setting [1], the AC50 is more than 50 µM. On to `C=CCc1ccccc1OCC(O)CNC(C)C` (stereo not shown) [Alprenolol], for which the AC50 under setting [1] came to 27.2 µM. On to `CCN(CC)CCNC(=O)c1cc(Br)c(N)cc1OC` [Bromopride], for which the AC50 under setting [1] is 38.6 µM.

`Oc1cc(Cl)cc(Cl)c1` [3,5-Dichlorophenol]: the AC50 under setting [1] came to 54 µM.

Consider `CC#Cc1cc(C)nc(Nc2ccccc2)n1` [Mepanipyrim], for which the AC50 under setting [1] was found to be 64.8 µM. Still for that read-out and setting: under `CC(C)(c1ccc(O)cc1)c1ccc(O)cc1` [BPA, bisphenol A] stands 66.6 µM.

The record behind these values is publication PMC6792352, “Limited Chemical Structural Diversity Found to Modulate Thyroid Hormone Receptor in the Tox21 Chemical Library” (Environmental Health Perspectives, 2019).
